Assay outcomes from PubChem.
Only a sample is shown.
aSyn 5UTR act: Activators working through SNCA 5'UTR binding (MLPCN); alpha-synuclein 5'UTR reporter, activators screen; 300,000 compounds, 7.1% hits; activity score, % (tested at 7.5 µM), hits read low; in the data active = activity score below about -60%
Numbers without * were called inactive.

C=CCn1c(SCC(=O)c2[nH]c(C)c(C(=O)OCC)c2C)nc2scc(-c3ccccc3)c2c1=O was read as aSyn 5UTR act 57.
For O=C1C2CC=C(Cl)CC2C(=O)N1CCc1ccccc1 (stereo unspecified) the results were aSyn 5UTR act -69*.
O=C1C(CSCc2ccccc2)NC(=S)N1c1ccccc1 (stereo unspecified) was read as aSyn 5UTR act -68*.
Cc1ccccc1OCCCn1c(=O)sc2ccccc21 was read as aSyn 5UTR act -130*.
Screening CCc1cc(C(=O)Nc2ccc(OC)nc2)sc1C returned aSyn 5UTR act -95*.
Cc1ccccc1NC(=O)c1cc2ccccc2o1 was read as aSyn 5UTR act -172*.
`COc1cccc(/C=N/NC(=O)c2ccc(N3CCCC3=O)cc2)c1` gave aSyn 5UTR act -112*.
Screening Cc1[nH]n(-c2ccccc2)c(=O)c1/C=C1/C=c2ccccc2=N1 returned aSyn 5UTR act -69*.
For NC(=O)c1ccccc1NC(=O)/C=C/c1ccc(Cl)cc1 the results were aSyn 5UTR act -110*.
For COC(=O)CCC(=O)c1oc2ccc(Br)cc2c1N the results were aSyn 5UTR act -83*.
Screening O=C(NNC(=O)c1cc2ccccc2oc1=O)c1ccccc1 returned aSyn 5UTR act -108*.
O=c1c(Cl)c(Cl)cnn1Cc1nnc(-c2ccccc2Br)o1 was read as aSyn 5UTR act -66*.
`O=C(/C=C/c1ccc2c(c1)OCO2)c1ccc(F)cc1` gave aSyn 5UTR act -90*.
For COc1ccc(/C=N/NC(=O)c2cccnc2)cc1COc1ccc([N+](=O)[O-])c(C)c1 the results were aSyn 5UTR act 98.
Screening Cc1ccnc(NC(=O)/C=C/c2ccccc2[N+](=O)[O-])c1 returned aSyn 5UTR act -118*.
For O=C(Nc1cccc(Cl)c1N1CCCC1)c1cc2ccccc2o1 the results were aSyn 5UTR act -74*.
`CCCCCn1cnc2c(sc3nc4c(cc32)CSC(C)(C)C4)c1=O` gave aSyn 5UTR act -130*.
Nc1nc(F)nc2c1ncn2[C@@H]1O[C@H](CO)[C@@H](O)[C@H]1O was read as aSyn 5UTR act 122.
`CC(C)c1ccc(N=C2NN=C(c3cccs3)CS2)cc1` gave aSyn 5UTR act -145*.
Screening N/C(=N\OC(=O)c1ccc(Cl)cc1[N+](=O)[O-])c1cccnc1 returned aSyn 5UTR act -104*.
Cc1cc(C(=O)CN2C(=O)NC3(CCCCC3)C2=O)c(C)n1C was read as aSyn 5UTR act -69*.
`O=C(Nc1cccc(Cn2cccn2)c1)c1cc2c(s1)CCCC2` gave aSyn 5UTR act -139*.
`COc1cc(OC)c2c(c1)O/C(=C\c1ccccc1)C2=O` gave aSyn 5UTR act -154*.
`COc1ccc(NC(=O)c2cnc3sccn3c2=O)cc1` gave aSyn 5UTR act -133*.
`O=C(Nc1nc2ccccc2s1)c1cccc(S(=O)(=O)N2CCc3ccccc32)c1` gave aSyn 5UTR act -64*.
For S=C1NC(c2ccccc2)=NCN1c1ccccc1 the results were aSyn 5UTR act -66*.
`O=C(NCC1CCCO1)c1ccc(COc2ccccc2)cc1` (stereo unspecified) gave aSyn 5UTR act -78*.
For O=C(Oc1ccc(N2C(=O)CCC2=O)cc1)c1ccccc1Cl the results were aSyn 5UTR act 59.
Cc1c(C(=O)NCc2ccc3c(c2)OCO3)oc2ccc(S(=O)(=O)N3CCCCCC3)cc12 was read as aSyn 5UTR act 60.
`COc1ccccc1N1CCN(/N=C/c2ccc(C(=O)O)cc2)CC1` gave aSyn 5UTR act -128*.
For Cc1nc(SCC(=O)Nc2ccc3c(c2)OCO3)c(C#N)c2c1CCCC2 the results were aSyn 5UTR act -140*.
Screening Cc1cc(C(c2nnnn2Cc2ccccc2)N2CCOCC2)c(C)n1-c1ccc2c(c1)OCO2 (stereo unspecified) returned aSyn 5UTR act -315*.
`O=C(Nc1ccccc1)c1cc2ccccc2o1` gave aSyn 5UTR act -112*.
`c1cnc(SCCOc2cccc3ccccc23)nc1` gave aSyn 5UTR act -186*.
For CCC(CC)c1nnc(NC(=O)c2ccc3ccccc3n2)s1 the results were aSyn 5UTR act -86*.
CCC(=O)NC(=S)Nc1ccc(NC(=O)c2ccco2)cc1 was read as aSyn 5UTR act -86*.
Screening O=C(Nc1ccc2c(c1)OCO2)N1CCN(c2ncc(C(F)(F)F)cc2Cl)CC1 returned aSyn 5UTR act -104*.
For Cc1cc(SCC(=O)c2cccs2)nc2ccccc12 the results were aSyn 5UTR act -81*.
Screening O=c1cc(-c2cccc(Br)c2)oc2cccc(O)c12 returned aSyn 5UTR act -141*.
CCOC(=O)Cc1csc(NC(=O)/C=C/c2ccccc2Cl)n1 was read as aSyn 5UTR act -136*.
`Cc1cc(C(=O)Cn2nnc3ccccc3c2=O)c(C)n1-c1ccccc1F` gave aSyn 5UTR act 54.
`O=C(Nc1ccc2c(c1)OCO2)c1cnn2cccnc12` gave aSyn 5UTR act -141*.
For Clc1ccccc1/C=C/c1nc(-c2cccnc2)no1 the results were aSyn 5UTR act -195*.
For C=CCn1c(=O)/c(=C2/Sc3cc(OC)ccc3N2C)s/c1=C1\C(=O)N(CC)C(=S)N1C the results were aSyn 5UTR act -98*.
`Cc1ccc2c(c1)COc1c3ccc(C(=O)N4CCOCC4)cc3nn1-2` gave aSyn 5UTR act -113*.
